Here are results for 14 compounds from PubChem BioAssay (NCI).

SMILES strings stand for the structures. Values joined by “and” are separate entries in the source; they are usually repeats but may differ in a detail not shown here. Identical values can stand only once. The panel holds about 79,000 compounds, 15% with a hit somewhere; the sample as a whole holds those more often. More than one record can exist for a structure, and the calls need not agree. Active and inactive are the calls of the source. No stated cut-off is given here; in the data, active means growth inhibition above about 70%; inactive means the rest.

This assay is described as follows: NCI Yeast Anticancer Drug Screen. Data for the mlh1 rad18 strain (AID 175). Particulars: S. cerevisiae mlh1 rad18 strain growth inhibition, stronger effect = higher value. The method, then:
Growth inhibition of yeast strains with defined genetic alterations is measured as a screen for potential anti-cancer activity. Selected strains with alterations in DNA damage repair or cell cycle control were exposed to compounds and growth inhibition was measured relative to vehicle treated controls. The strain used in this assay is mlh1 rad18

[1] abbreviates: at 5.0 µM (retest, dose inferred, filed as 0.5).
[2] abbreviates: at 50.0 µM (retest, dose inferred, filed as 5.0).

Turning to `COc1cccc2c1C(=O)c1c(O)c3c(c(O)c1C2=O)C[C@@](O)(C(=O)CO)C[C@@H]3OC1CC(N)C(O)C(C)O1` (stereo partly specified), the growth inhibition runs as follows: under setting [1], 69% (inactive) and 44% (inactive) and -8% (inactive); under setting [2], 98% (active) and 84% (active) and -10% (inactive); (at 50.0 µM) 92.8% (active) and 89.8% (active) and 46.3% (inactive).

For `C=C1C(=O)OC2CC(C)C3C4OC4C(O)C3(C)C(O)C12` (stereo unspecified), the growth inhibition under setting [1] was 0% (inactive), the growth inhibition under setting [2] is -2% (inactive) and the growth inhibition (at 50.0 µM) is 63.6% (inactive).

In the case of `Clc1ccc(CNNCc2ccc(Cl)cc2)cc1`, the growth inhibition by setting is: under setting [1], -2% (inactive); under setting [2], 94% (active); (at 50.0 µM) 11.7% (inactive) and 67.8% (inactive).

For `Cc1ccc(S(=O)(=O)SC/C=C\CSS(=O)(=O)c2ccc(C)cc2)cc1`, the growth inhibition was 2% (inactive) and 53% (inactive) under setting [1]; 98% (active) and 95% (active) under setting [2]; 95.9% (active) and 41.2% (inactive) (at 50.0 µM).

For the compound `CCC1CCCC(=O)C1` (stereo unspecified), the growth inhibition under setting [1] was -2% (inactive), the growth inhibition under setting [2] was 0% (inactive) and the growth inhibition (at 50.0 µM) was 91.8% (active).

With `Nc1nc(Cl)cc(NCCCCCCCCCCNc2cc(Cl)nc(N)n2)n1`, the growth inhibition reads like this: under setting [1], 14% (inactive); under setting [2], 99% (active); (at 50.0 µM) 33% (inactive).

On to `Cc1cccc(Cc2ccccc2Cl)c1O`, for which the growth inhibition under setting [1] is -2% (inactive), the growth inhibition under setting [2] is 81% (active) and the growth inhibition (at 50.0 µM) was 46.2% (inactive).

Consider `COc1cc(OC)c(OC)cc1/C=C\c1ccnc2ccccc12`, for which the growth inhibition was 13% (inactive) under setting [1] and 83% (active) under setting [2].

Consider `S=c1nc[nH]c2[nH]ccc12`, for which the growth inhibition is, setting by setting: under setting [1], -1% (inactive); under setting [2], 0% (inactive); (at 50.0 µM) 2.8% (inactive).

`NC(CCCCNC(=O)c1ccccc1)C(=O)O` (stereo unspecified): the growth inhibition is -3% (inactive) under setting [1]; -3% (inactive) under setting [2]; -1.1% (inactive) and -21.9% (inactive) (at 50.0 µM).

Consider `Cc1cc(O)c(C(C)C)cc1Cl`, for which the growth inhibition under setting [1] is 7% (inactive); the growth inhibition under setting [2] is 84% (active); the growth inhibition (at 50.0 µM) is 26.8% (inactive) and 98.8% (active).

As for `O=[N+]([O-])c1cc2c(cc1S(=O)(=O)O)C1C(C3C2C2(Cl)C(Cl)=C(Cl)C3(Cl)C2(Cl)Cl)C2(Cl)C(Cl)=C(Cl)C1(Cl)C2(Cl)Cl` (stereo unspecified), the growth inhibition by setting is: under setting [1], 8% (inactive); under setting [2], 57% (inactive); (at 50.0 µM) 67.3% (inactive).

For `CCOc1ccc(N/N=C(\CCC(=O)O)C(=O)O)cc1`, the growth inhibition is -5% (inactive) under setting [1], 96% (active) under setting [2] and 95.2% (active) (at 50.0 µM).

As to `CC12CCCCC1C/C(=N/NC(N)=O)CC2` (stereo unspecified), the growth inhibition reads like this: under setting [1], -123% (inactive); under setting [2], -99% (inactive); (at 50.0 µM) 14.5% (inactive) and 10.7% (inactive).
